Values joined by “and” are separate entries in the source; they are usually repeats but may differ in a detail not shown here. Equal values may be shown once. The panel holds about 83,000 compounds, 20% with a hit somewhere; the sample as a whole holds those more often.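 How to read the values: 0–100, growth inhibition (40 = 60% inhibited); 0, no net growth; -100 to 0, cell death (-40 = 40% of starting cells died; -100 = all dead).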 Active and inactive are the calls of the source. The calls were made as follows: active = growth percent below 10; inactive = the rest.
How the values were obtained:
Assay in all cases: NCI-60 one-dose screen, 48 h (100 = growth as untreated, 0 = no growth, -100 = all killed)
Details in all cases: 10 µM unless noted
[1] = test system: HCT-15 colon
[2] = test system: HT29 colon
[3] = test system: SNB-75 CNS
[4] = test system: SNB-19 CNS
[5] = test system: U251 CNS
[6] = test system: PC-3 prostate
[7] = test system: SK-MEL-5 melanoma
[8] = test system: UACC-62 melanoma
[9] = test system: LOX IMVI melanoma
[10] = test system: SK-MEL-28 melanoma
[11] = test system: SK-MEL-2 melanoma
[12] = test system: EKVX NSCLC
[13] = test system: SN12C renal
[14] = test system: UO-31 renal
[15] = test system: TK-10 renal
[16] = test system: ACHN renal
[17] = test system: CAKI-1 renal
[18] = test system: A498 renal
[19] = test system: CCRF-CEM leukemia
[20] = test system: MOLT-4 leukemia

Measured: growth

O=CNc1cccc(-n2cnc3cc(-c4ccc(O)cc4)ccc32)c1
inactive: [1] 15.5% | [2] 22.7% | [3] 21.4% | [4] 43.3% | [5] 25.4% | [6] 49% | [7] 35.6% | [8] 38.2% | [9] 21.2% | [10] 56.2% | [11] 79.2% | [12] 71.5% | [13] 22.9% | [14] 10.3% | [15] 79.3% | [16] 16.9% | [17] 42.2% | [18] 147% | [19] 23% | [20] 27.7%

COc1cc(/C=N/NC(=O)c2ccc(OCc3nc4ccc(Cl)cc4[nH]3)cc2)cc(OC)c1OC
active: [7] -19.9% | [19] 3.83%
inactive: [1] 37.4% | [2] 21.4% | [3] 123% | [4] 55.5% | [5] 52.8% | [6] 35.5% | [8] 16.7% | [9] 26% | [10] 32.4% | [11] 74.5% | [12] 33.3% | [13] 48.7% | [14] 45.5% | [15] 74.9% | [16] 39.1% | [17] 40.5% | [18] 121% | [20] 12.1%

O=C1c2cccc3c(N4CCN(Cc5ccccc5)CC4)ccc(c23)C(=O)N1c1cccc(-c2nn(-c3ccccc3)cc2-c2nc3ccccc3s2)c1
inactive: [1] 110% | [2] 115% | [3] 84.3% | [4] 103% | [5] 106% | [6] 88.1% | [7] 102% | [8] 94.6% | [9] 97.9% | [10] 106% | [11] 111% | [12] 98.6% | [13] 101% | [14] 68.8% | [15] 120% | [16] 93.1% | [17] 86.1% | [18] 125% | [19] 105% | [20] 113%

CCC1(OC(=O)c2ccccc2SSCCOC(=O)CCCCC2SCC3NC(=O)NC32)C(=O)OCc2c1cc1n(c2=O)Cc2cc3ccccc3nc2-1 (stereo not given)
inactive: [1] 64.7% | [2] 67.8% | [3] 81.3% | [4] 36.7% | [5] 36.2% | [6] 37.4% | [7] 21.1% | [8] 17.7% | [9] 33.9% | [10] 96% | [11] 103% | [12] 52.1% | [13] 32.3% | [14] 38.4% | [15] 94.8% | [16] 20.3% | [17] 10.5% | [18] 104% | [20] 21.8%
active: [19] 9.01%

Cn1cc(-c2cc(N)n3nc(-c4c[nH]c5ccc(Cl)cc45)cc3n2)c2cc(Br)cnc21
active: [1] -80.2% | [2] -72% | [3] -24.4% | [4] 2.78% | [5] -73.9% | [6] -52.4% | [7] -57% | [8] -59.6% | [9] -93.3% | [10] -25.9% | [11] -49.9% | [12] 0.312% | [14] -39.3% | [15] -53.1% | [16] -76.3% | [17] -63% | [19] -66.1% | [20] -56.2%
inactive: [13] 42.5% | [18] 29%

NS(=O)(=O)c1cccc(Nc2nc(SCC(=O)c3ccc(F)cc3)nc3ccccc23)c1
inactive: [2] 18.3% | [3] 28.3% | [4] 11.9% | [6] 16.6% | [10] 26.8% | [12] 28% | [13] 15.8% | [14] 17.9% | [15] 44.6% | [16] 25.9% | [17] 21.9% | [18] 71.1%
active: [1] 8.07% | [5] -12% | [7] -29.1% | [8] -49.8% | [9] -44.6% | [11] -47% | [19] 1.38% | [20] 2.93%

CC(C)(C)c1ccc(OCc2nc3ccccc3n2-c2cccc(N)c2)cc1
inactive: [1] 39.3% and 103% | [2] 30.8% and 110% | [3] 56.9% and 120% | [4] 75.3% and 100% | [5] 59.3% and 105% | [6] 35.2% and 99.9% | [8] 55.3% and 98.3% | [9] 54.7% and 97.9% | [10] 79.4% and 121% | [11] 62.8% and 109% | [12] 45.5% and 96.8% | [13] 79.2% and 106% | [14] 43.4% and 83.6% | [15] 93.3% and 111% | [16] 70.2% and 112% | [17] 44.4% and 95.6% | [18] 142% and 126% | [19] 46% and 96.1% | [20] 25.4% and 90.9%
5.56% (active) and 98.9% (inactive): [7]
